PubChem BioAssay AID651601 (Sanford-Burnham Center for Chemical Genomics, 2012)
Calls of active or inactive are those of the source.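 The calls were made as follows: active = CXCR6 mean IC50 below 15 µM, and neither CCR6 nor CXCR5 mean IC50 under five times that; inactive = the rest.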

Each compound was assayed against C-X-C chemokine receptor type 5 (Homo sapiens) (UniProt P32302) (assay: chemokine receptor panel antagonism: CCR6, CXCR5, CXCR6, profiling panel, selectivity assay for CXCR6 antagonist project, cell-based, CHO-K1 PathHunter beta-arrestin, luminescence (AID 651601)). Conditions: antagonist mode, mean of runs.
C-X-C chemokine receptor type 5 (Homo sapiens), sequence (P32302 whole entry, looked up): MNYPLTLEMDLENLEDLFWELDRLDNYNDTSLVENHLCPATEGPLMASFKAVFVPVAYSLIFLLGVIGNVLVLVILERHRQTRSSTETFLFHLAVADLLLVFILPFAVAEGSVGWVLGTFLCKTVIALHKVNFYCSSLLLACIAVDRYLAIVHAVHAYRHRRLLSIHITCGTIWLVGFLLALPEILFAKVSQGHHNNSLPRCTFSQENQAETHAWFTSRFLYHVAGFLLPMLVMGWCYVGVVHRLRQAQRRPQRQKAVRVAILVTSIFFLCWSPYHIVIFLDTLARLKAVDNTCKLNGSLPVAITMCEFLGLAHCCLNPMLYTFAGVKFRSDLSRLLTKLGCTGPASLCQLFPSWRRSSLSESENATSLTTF

outcome, inactive:
COc1cccc(C(=O)NC2CC3CCCC(C2)N3CC(=O)Nc2ccccc2C(F)(F)F)c1 (stereo unspecified)
O=C(CN1C2CCCC1CC(NC(=O)c1ccccc1)C2)Nc1ccccc1C(F)(F)F (stereo unspecified)
O=C(CN1C2CCCC1CC(NC(=O)c1ccccc1)C2)Nc1ccccc1 (stereo unspecified)
COc1cccc(C(=O)NC2CC3CCCC(C2)N3CC(=O)Nc2ccc(N(C)C)cc2)c1 (stereo unspecified)
CN(C)c1ccc(NC(=O)CN2C3CCCC2CC(NC(=O)c2ccccc2)C3)cc1 (stereo unspecified)
COc1cc(C(=O)NC2CC3CCCC(C2)N3CC(=O)Nc2ccccc2)cc(OC)c1OC (stereo unspecified)
